In PubChem BioAssay (NCI):
About 79,000 compounds went through this panel and 15% of them were active in at least one assay; those are over-represented in the sample as a whole. Active and inactive are the calls of the source. No stated cut-off is given here; in the data, active means growth inhibition above about 70%; inactive means the rest.

Key:
[1] = NCI Yeast Anticancer Drug Screen. Data for the wt1 strain (AID 149);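 further: 0% = growth of vehicle-treated wt1 cultures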; conditions: S. cerevisiae wt1 strain (SPY 50644) growth inhibition, stronger effect = higher value
Summary of the method: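 wt1 strain grown with compound or vehicle; inhibition taken from the growth difference.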

[2] = NCI Yeast Anticancer Drug Screen. Data for the rad50EPP+ strain (AID 151);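 further: 0% = growth of vehicle-treated control cultures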; conditions: S. cerevisiae rad50 mutant strain, stronger effect = higher value
Summary of the method: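 Strain rad50EPP+; compound exposure; % growth inhibition vs vehicle.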

[3] = NCI Yeast Anticancer Drug Screen. Data for the mgt1 strain (AID 153); conditions: S. cerevisiae mgt1 mutant growth inhibition, stronger effect = higher value
Summary of the method: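 Read-out: yeast growth inhibition vs vehicle control. Strain mgt1, drawn from a panel altered in DNA damage repair or cell cycle control.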

[4] = NCI Yeast Anticancer Drug Screen. Data for the rad50 strain (AID 155);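 further: 0% = growth of vehicle-only cultures of the same strain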; conditions: S. cerevisiae rad50 strain growth inhibition, stronger effect = higher value
Summary of the method: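 DNA repair mutant yeast, compound exposure, growth read-out; inhibition is taken relative to vehicle.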

[5] = NCI Yeast Anticancer Drug Screen. Data for the mec2-1 strain (AID 157); conditions: S. cerevisiae mec2-1 strain, stronger effect = higher value
Summary of the method: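 Cells of the genetically defined mec2-1 yeast strain are incubated with test compound. Inhibition of growth is calculated against vehicle-treated controls.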

[6] = NCI Yeast Anticancer Drug Screen. Data for the rad14 strain (AID 159);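 further: 0% = growth of vehicle-treated control cultures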; conditions: S. cerevisiae rad14 strain growth inhibition, stronger effect = higher value
Summary of the method: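 DNA repair-defective yeast, compound-exposed; % growth inhibition derived by comparison with vehicle-treated controls.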

[7] = NCI Yeast Anticancer Drug Screen. Data for the sgs1 mgt1 strain (AID 161);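 further: 0% = growth of cultures given vehicle only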; conditions: S. cerevisiae sgs1 mgt1 strain, stronger effect = higher value
Summary of the method: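 Genetically altered yeast, compound exposure, growth inhibition relative to vehicle.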

[8] = NCI Yeast Anticancer Drug Screen. Data for the CLN2oe strain (AID 163);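 further: 0% = growth of vehicle-only control cultures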; conditions: S. cerevisiae CLN2oe strain, stronger effect = higher value
Summary of the method: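 Strain altered in cell-cycle control, incubated with compound; growth compared to solvent-treated controls.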

[9] = NCI Yeast Anticancer Drug Screen. Data for the cln2 rad14 strain (AID 165);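 further: 0% = growth equal to vehicle treated cultures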; conditions: S. cerevisiae cln2 rad14 strain, stronger effect = higher value
Summary of the method: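 The screen exposed genetically defined yeast (cln2 rad14) to test compounds and scored growth inhibition relative to vehicle-treated controls.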

[10] = NCI Yeast Anticancer Drug Screen. Data for the bub3 strain (AID 167); conditions: S. cerevisiae bub3 mutant strain, stronger effect = higher value
Summary of the method: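 In this screen, a yeast mutant lacking normal mitotic checkpoint function is challenged with compound. Relative growth versus vehicle gives the inhibition value.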

[11] = NCI Yeast Anticancer Drug Screen. Data for the wt2 strain (AID 169);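 further: 0% = growth of vehicle-treated yeast cultures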; conditions: S. cerevisiae wt2 strain growth inhibition, stronger effect = higher value
Summary of the method: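 Steps: yeast strain treated with compound; growth recorded; inhibition calculated relative to cultures given vehicle alone.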

[12] = NCI Yeast Anticancer Drug Screen. Data for the mlh1 strain (AID 171);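 further: 0% = growth of vehicle-treated control cultures of the same strain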; conditions: S. cerevisiae mlh1 strain growth inhibition, stronger effect = higher value
Summary of the method: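 Yeast screen: mutant strain plus compound, growth scored against vehicle control wells.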

[13] = NCI Yeast Anticancer Drug Screen. Data for the sgs1 strain (AID 173);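 further: 0% = growth of vehicle-only control cultures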; conditions: S. cerevisiae sgs1 mutant, stronger effect = higher value
Summary of the method: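 Inhibition of yeast growth served as the measure. The mutant strain was treated with each compound, and growth was normalised to cultures receiving vehicle alone.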

[14] = NCI Yeast Anticancer Drug Screen. Data for the mlh1 rad18 strain (AID 175); conditions: S. cerevisiae mlh1 rad18 strain growth inhibition, stronger effect = higher value
Summary of the method: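 Compound-treated yeast growth, normalised to vehicle controls. Strain bears defined DNA repair mutations.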

[15] = NCI Yeast Anticancer Drug Screen. Data for the rad18 strain (AID 177); conditions: S. cerevisiae rad18 mutant growth inhibition, stronger effect = higher value
Summary of the method: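 Inhibition values reflect reduced yeast growth compared with vehicle-treated controls, using a strain engineered with a DNA damage repair defect.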

[16] = at 5.0 µM (retest, dose inferred, filed as 0.5)
[17] = at 50.0 µM (retest, dose inferred, filed as 5.0)

Measured: growth inhibition

CCC(C)C(=O)OCC(=O)c1ccc(-c2ccccc2)cc1 (stereo unspecified)
inactive: [1]; at 1.2 µM -1% | [1]; at 3.7 µM -2% | [1]; at 11.0 µM -2% | [1]; at 33.0 µM -5% | [1]; at 100.0 µM -7% | [2]; at 1.2 µM 1% | [2]; at 3.7 µM 3% | [2]; at 11.0 µM 8% | [2]; at 33.0 µM 10% | [2]; at 100.0 µM 9% | [3]; at 1.2 µM 0% | [3]; at 3.7 µM -1% | [3]; at 11.0 µM 1% | [3]; at 33.0 µM -4% | [3]; at 100.0 µM -35% | [4]; at 1.2 µM 0% | [4]; at 3.7 µM 0% | [4]; [16] 13% | [4]; at 11.0 µM 0% | [4]; at 33.0 µM 1% | [4]; [17] -8% | [4]; at 50.0 µM -8.9% | [4]; at 100.0 µM -2% | [5]; at 1.2 µM -3% | [5]; at 3.7 µM -2% | [5]; [16] -3% | [5]; at 11.0 µM -2% | [5]; at 33.0 µM -4% | [5]; [17] 0% | [5]; at 50.0 µM 2.3% | [5]; at 100.0 µM -6% | [6]; at 1.2 µM -1% | [6]; at 3.7 µM 1% | [6]; at 11.0 µM 5% | [6]; at 33.0 µM 5% | [6]; at 100.0 µM 4% | [7]; [16] 6% | [7]; [17] -1% | [7]; at 50.0 µM -3.05% | [8]; at 1.2 µM 3% | [8]; at 3.7 µM 3% | [8]; at 11.0 µM 1% | [8]; at 33.0 µM -6% | [8]; at 100.0 µM -7% | [9]; [16] -5% | [9]; [17] -8% | [9]; at 50.0 µM 2.3% | [10]; at 1.2 µM 25% | [10]; at 3.7 µM 35% | [10]; [16] 54% | [10]; at 11.0 µM 51% | [10]; at 33.0 µM 68% | [11]; at 1.2 µM -1% | [11]; at 3.7 µM -2% | [11]; at 11.0 µM -1% | [11]; at 33.0 µM -5% | [11]; at 100.0 µM -6% | [12]; at 1.2 µM 0% | [12]; at 3.7 µM 0% | [12]; at 11.0 µM -4% | [12]; at 33.0 µM -73% | [12]; at 100.0 µM -6% | [13]; at 1.2 µM -1% | [13]; at 3.7 µM -1% | [13]; at 11.0 µM -1% | [13]; at 33.0 µM -3% | [13]; at 100.0 µM -4% | [14]; [16] -4% | [14]; [17] 5% | [14]; at 50.0 µM -2.1%
active: [10]; [17] 74% | [10]; at 50.0 µM 87.2% | [10]; at 100.0 µM 75%

N=C(N)c1ccc(N=Nc2c(O)ccc3c2[nH]c2ccccc23)cc1
active: [1]; at 33.0 µM 95% | [1]; at 100.0 µM 97% | [2]; at 33.0 µM 87% | [2]; at 100.0 µM 95% | [3]; at 33.0 µM 95% | [3]; at 100.0 µM 95% | [4]; at 11.0 µM 91% | [4]; at 33.0 µM 95% | [4]; [17] 98% | [4]; at 50.0 µM 97.8% | [4]; at 100.0 µM 95% | [5]; at 33.0 µM 95% | [5]; [17] 96% | [5]; at 50.0 µM 98.2% | [5]; at 100.0 µM 97% | [6]; at 11.0 µM 90% | [6]; at 33.0 µM 96% | [6]; at 100.0 µM 97% | [7]; [17] 97% | [7]; at 50.0 µM 96.8% | [8]; at 33.0 µM 93% | [8]; at 100.0 µM 94% | [9]; [17] 95% | [9]; at 50.0 µM 95.9% | [10]; at 11.0 µM 79% | [10]; at 33.0 µM 95% | [10]; [17] 97% | [10]; at 50.0 µM 98.2% | [10]; at 100.0 µM 93% | [11]; at 11.0 µM 84% | [11]; at 33.0 µM 95% | [11]; at 100.0 µM 97% | [12]; at 11.0 µM 71% | [12]; at 33.0 µM 92% | [12]; at 100.0 µM 96% | [13]; at 11.0 µM 92% | [13]; at 33.0 µM 96% | [13]; at 100.0 µM 96% | [14]; [17] 98% | [14]; at 50.0 µM 98.3% | [15]; at 11.0 µM 93% | [15]; at 33.0 µM 96% | [15]; at 100.0 µM 95%
inactive: [1]; at 1.2 µM -2% | [1]; at 3.7 µM -1% | [1]; at 11.0 µM 69% | [2]; at 1.2 µM 8% | [2]; at 3.7 µM 36% | [2]; at 11.0 µM 57% | [3]; at 1.2 µM -2% | [3]; at 3.7 µM 2% | [3]; at 11.0 µM 64% | [4]; at 1.2 µM -2% | [4]; at 3.7 µM 11% | [4]; [16] 57% | [5]; at 1.2 µM -3% | [5]; at 3.7 µM -1% | [5]; [16] 15% | [5]; at 11.0 µM 68% | [6]; at 1.2 µM -1% | [6]; at 3.7 µM 3% | [7]; [16] 17% | [8]; at 1.2 µM -3% | [8]; at 3.7 µM 5% | [8]; at 11.0 µM 41% | [9]; [16] -24% | [10]; at 1.2 µM -4% | [10]; at 3.7 µM -3% | [10]; [16] 19% | [11]; at 1.2 µM -3% | [11]; at 3.7 µM 5% | [12]; at 1.2 µM 1% | [12]; at 3.7 µM 2% | [13]; at 1.2 µM 0% | [13]; at 3.7 µM 21% | [14]; [16] 24% | [15]; at 1.2 µM -10% | [15]; at 3.7 µM 11%
